Test results from the supplement of paper PMC6555819.

Legend:
Assay in all cases: PBM binding z-score (relative to random genomic background probes); higher = stronger binding; sequences stand for … in GC…GCGATTGACAGCGTAGAATGAAGG
[1] = test system: FXR:RXRa (NR concentration 270 nM, RXRa partner concentration 90 nM)
How it was run: (§1)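 Probes were double-stranded and carried 34-nt variable regions with direct-repeat seeds, single-nucleotide variants, half-site ablations and random human genomic background sequences, printed on custom Agilent 4×180K protein-binding microarrays. Arrays were incubated 1 h with ligand-free nuclear receptor dimers in PBS pH 7.4, 2% milk, 0.02% Triton X-100, 1 mM DTT, 0.2 mg/mL BSA and 0.4 mg/ml salmon testes DNA. Antibodies against each partner (one per run) detected binding, and scanned fluorescence was regression-normalized. Binding z-scores use the random background probes as reference.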

[2] = test system: LXRa:RXRa (NR concentration 270 nM, RXRa partner concentration 90 nM)
How it was run: as §1

[3] = test system: LXRa homodimer (NR concentration 270 nM)
How it was run: as §1

[4] = test system: LXRb:RXRa (NR concentration 270 nM, RXRa partner concentration 90 nM)
How it was run: as §1

[5] = test system: LXRb homodimer (NR concentration 270 nM)
How it was run: as §1

[6] = test system: PPARa:RXRa (NR concentration 270 nM, RXRa partner concentration 90 nM)
How it was run: as §1

[7] = test system: PPARg:RXRa (NR concentration 180 nM, RXRa partner concentration 90 nM)
How it was run: as §1

[8] = test system: PPARg:RXRa 270nM:90nM, anti-RXR (NR concentration 270 nM, RXRa partner concentration 90 nM)
How it was run: as §1

[9] = test system: PPARg:RXRa 30nM:10nM, anti-RXR (NR concentration 30 nM, RXRa partner concentration 10 nM)
How it was run: as §1

[10] = test system: PPARg:RXRa 90nM:30nM, anti-RXR (NR concentration 90 nM, RXRa partner concentration 30 nM)
How it was run: as §1

[11] = test system: PPARg:RXRa DBDmut IVT, anti-RXR (DBD mutation: RXRa K156A/R161A, NR concentration 270 nM, RXRa partner concentration 90 nM)
How it was run: as §1

[12] = test system: PPARg:RXRa IVT, anti-PPARg (NR concentration 270 nM, RXRa partner concentration 90 nM)
How it was run: as §1

[13] = test system: PPARg DBDmut:RXRa IVT, anti-PPARg (DBD mutation: PPARg1 K132A/R137A, NR concentration 270 nM, RXRa partner concentration 90 nM)
How it was run: as §1

[14] = test system: PPARg DBDmut IVT, anti-PPARg (DBD mutation: PPARg1 K132A/R137A, NR concentration 270 nM)
How it was run: as §1

[15] = test system: PPARg homodimer (NR concentration 180 nM)
How it was run: as §1

[16] = test system: PXR:RXRa (NR concentration 270 nM, RXRa partner concentration 90 nM)
How it was run: as §1

[17] = test system: PXR homodimer (NR concentration 270 nM)
How it was run: as §1

[18] = test system: RARa:RXR (NR concentration 270 nM, RXRa partner concentration 90 nM)
How it was run: as §1

[19] = test system: RARa homodimer (NR concentration 270 nM)
How it was run: as §1

[20] = test system: RARb:RXRa (NR concentration 270 nM, RXRa partner concentration 90 nM)
How it was run: as §1

In the case of TCATCTAGGTAAATGCTAGGTGAAAGTCCGATCT, the PBM binding z-score [1] was 0.554, the PBM binding z-score [2] was 0.411 and the PBM binding z-score [3] was 0.0508. For the same sequence, the PBM binding z-score [4] was 0.263, the PBM binding z-score [5] was -0.0728 and the PBM binding z-score [6] was 1.17. It also gave a PBM binding z-score [7] of 0.51, a PBM binding z-score [8] of 2.29 and a PBM binding z-score [9] of 3.44. It also gave a PBM binding z-score [10] of 2.92, a PBM binding z-score [11] of 3.81 and a PBM binding z-score [12] of 3.11. For the same sequence, the PBM binding z-score [13] was 1.09, the PBM binding z-score [14] was 0.995 and the PBM binding z-score [15] was 0.213. It also gave a PBM binding z-score [16] of 0.375, a PBM binding z-score [17] of -0.263 and a PBM binding z-score [18] of 0.578. For the same sequence, the PBM binding z-score [19] was -0.0135 and the PBM binding z-score [20] was 0.219.
With TAGCGTAGGTCATTCAGGGGCCAGTATAGAAAGC the PBM binding z-score [1] was 4.91, the PBM binding z-score [2] was 4.31 and the PBM binding z-score [3] was 0.816. It also gave a PBM binding z-score [4] of 3.43, a PBM binding z-score [5] of 1.24 and a PBM binding z-score [6] of 4.19. It also gave a PBM binding z-score [7] of 1.8, a PBM binding z-score [8] of 2.55 and a PBM binding z-score [9] of 0.626. The PBM binding z-score [10] was 1.6, the PBM binding z-score [11] was 0.864 and the PBM binding z-score [12] was 1.61. The PBM binding z-score [13] was 0.591, the PBM binding z-score [14] was 0.134 and the PBM binding z-score [15] was 2.48. It also gave a PBM binding z-score [16] of 3.08, a PBM binding z-score [17] of 0.138 and a PBM binding z-score [18] of 4.5. The PBM binding z-score [19] was 0.404 and the PBM binding z-score [20] was 3.99.
With CCTACTGGGCCACGAAAGGTCACTGATTCAGTGA the PBM binding z-score [1] was 2.97, the PBM binding z-score [2] was 4.41 and the PBM binding z-score [3] was 2.54. The PBM binding z-score [4] was 3.75, the PBM binding z-score [5] was -0.0263 and the PBM binding z-score [6] was 4.32. The PBM binding z-score [7] was 5.13, the PBM binding z-score [8] was 4.98 and the PBM binding z-score [9] was 2.2. It also gave a PBM binding z-score [10] of 4.02, a PBM binding z-score [11] of 5.42 and a PBM binding z-score [12] of 6.08. The PBM binding z-score [13] was 0.0808, the PBM binding z-score [14] was 0.166 and the PBM binding z-score [15] was 1.93. For the same sequence, the PBM binding z-score [16] was 4.63, the PBM binding z-score [17] was 0.0856 and the PBM binding z-score [18] was 4.94. The PBM binding z-score [19] was 0.447 and the PBM binding z-score [20] was 4.07.
Sequence ACAGACAGGCGAGTGAAGGTAACTCAGCTGGACG has a PBM binding z-score [1] of 0.222, a PBM binding z-score [2] of -0.221 and a PBM binding z-score [3] of -0.463. The PBM binding z-score [4] was -0.649, the PBM binding z-score [5] was -0.426 and the PBM binding z-score [6] was -0.25. For the same sequence, the PBM binding z-score [7] was 0.686, the PBM binding z-score [8] was -0.142 and the PBM binding z-score [9] was -0.453. It also gave a PBM binding z-score [10] of -0.153, a PBM binding z-score [11] of -0.427 and a PBM binding z-score [12] of -0.121. For the same sequence, the PBM binding z-score [13] was 0.466, the PBM binding z-score [14] was -0.29 and the PBM binding z-score [15] was 0.0641. The PBM binding z-score [16] was -0.279, the PBM binding z-score [17] was -0.674 and the PBM binding z-score [18] was 0.193. The PBM binding z-score [19] was -0.258 and the PBM binding z-score [20] was 0.0266.
Sequence CAAATTAGGTCACCGGAAGGTCAAAGTCCGCATG has a PBM binding z-score [1] of 6.61, a PBM binding z-score [2] of 6.31 and a PBM binding z-score [3] of 5.39. It also gave a PBM binding z-score [4] of 5.47, a PBM binding z-score [5] of 1.82 and a PBM binding z-score [6] of 6.44. The PBM binding z-score [7] was 9.14, the PBM binding z-score [8] was 7.56 and the PBM binding z-score [9] was 5.87. It also gave a PBM binding z-score [10] of 7.39, a PBM binding z-score [11] of 8.26 and a PBM binding z-score [12] of 8.72. The PBM binding z-score [13] was 5.54, the PBM binding z-score [14] was 4.55 and the PBM binding z-score [15] was 7.17. It also gave a PBM binding z-score [16] of 6.18, a PBM binding z-score [17] of 1.78 and a PBM binding z-score [18] of 7.5. For the same sequence, the PBM binding z-score [19] was 2.54 and the PBM binding z-score [20] was 5.54.
With CCTTACGGGTCACGAGGTTATATCACGACGAGCG the PBM binding z-score [1] was 7.05, the PBM binding z-score [2] was 4.73 and the PBM binding z-score [3] was 0.668. The PBM binding z-score [4] was 4.12, the PBM binding z-score [5] was -0.0743 and the PBM binding z-score [6] was 6.05. It also gave a PBM binding z-score [7] of 7.17, a PBM binding z-score [8] of 6.76 and a PBM binding z-score [9] of 3.62. It also gave a PBM binding z-score [10] of 5.46, a PBM binding z-score [11] of 4.44 and a PBM binding z-score [12] of 5.64. It also gave a PBM binding z-score [13] of 1.38, a PBM binding z-score [14] of 0.342 and a PBM binding z-score [15] of 2.85. It also gave a PBM binding z-score [16] of 4.59, a PBM binding z-score [17] of 0.517 and a PBM binding z-score [18] of 5.8. The PBM binding z-score [19] was 0.866 and the PBM binding z-score [20] was 4.5.
CGAACTAGGTCATCCCGGACAGTGAATACATTGA showed a PBM binding z-score [1] of 4.18, a PBM binding z-score [2] of 2.56 and a PBM binding z-score [3] of 0.912. For the same sequence, the PBM binding z-score [4] was 2.09, the PBM binding z-score [5] was 0.361 and the PBM binding z-score [6] was 4.71. The PBM binding z-score [7] was 7.36, the PBM binding z-score [8] was 6.47 and the PBM binding z-score [9] was 3.85. It also gave a PBM binding z-score [10] of 6.17, a PBM binding z-score [11] of 7.94 and a PBM binding z-score [12] of 8.33. The PBM binding z-score [13] was 3.25, the PBM binding z-score [14] was 4.44 and the PBM binding z-score [15] was 4.1. For the same sequence, the PBM binding z-score [16] was 1.56, the PBM binding z-score [17] was 0.96 and the PBM binding z-score [18] was 2.24. The PBM binding z-score [19] was 1.88 and the PBM binding z-score [20] was 3.69.
In the case of ATCGACAGGTCGTGAGGTGAGTATACAGAAAGGC, the PBM binding z-score [1] was 1.05, the PBM binding z-score [2] was 1.19 and the PBM binding z-score [3] was 0.0757. It also gave a PBM binding z-score [4] of 0.943, a PBM binding z-score [5] of 0.0816 and a PBM binding z-score [6] of 2.14. The PBM binding z-score [7] was 1.15, the PBM binding z-score [8] was 0.86 and the PBM binding z-score [9] was 0.126. The PBM binding z-score [10] was 0.461, the PBM binding z-score [11] was -0.42 and the PBM binding z-score [12] was 0.86. The PBM binding z-score [13] was -0.374, the PBM binding z-score [14] was -0.491 and the PBM binding z-score [15] was 0.776. The PBM binding z-score [16] was 0.904, the PBM binding z-score [17] was 0.267 and the PBM binding z-score [18] was 1.86. For the same sequence, the PBM binding z-score [19] was 0.537 and the PBM binding z-score [20] was 1.88.
